Sampled rows, rich in hits. Any-hit rate of the full collection: about 1.6%.
SK-BR-3 tox 24h – SK-BR-3 proliferation inhibitors, primary screen, cell-based, human, 24 h; SK-BR-3 viability, CellTiter-Glo ATP luminescence; stronger effect = lower value; viability, % at 10 µM; 41,000 compounds, 0.47% hits;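 active means viability at or below the median of all test compounds minus 3 SD, in both replicates if run twice, cut at about 45% in these data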;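 further: 100% = median untreated cell wells and 0% = median positive control drug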
Htt clearance – clearance of mutant huntingtin inclusions, primary screen, imaging, HeLa Exon1htt(103Q)mCFP, confocal imaging; aggregate imaging; zero = plate's median compound well; inhibition, % at 1.5 µM; 47,000 compounds, 0.42% hits; AID 853, 2007;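 active means inhibition of aggregate fluorescence above about 70%, also judged a hit by eye on the cell image, limit read from the data, passing the limit was not always enough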;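 further: cells exposed to compound for three days before fixation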
DUSP1 inh – MKP-1 phosphatase inhibitors, primary screen, biochemical, in vitro. Dual specificity protein phosphatase 1 (Homo sapiens), P28562. recombinant MKP-1, OMFP hydrolysis fluorescence. inhibition, %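 (compounds tested at a single concentration somewhere between 10 and 100 µM)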. 65,000 compounds, 0.15% hits. AID 374, 2006;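 active means inhibition above about 50%, limit read from the data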;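 further: 0% = DMSO max control wells and 100% = wells with enzyme stopped by NaOH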
Target sequence (P28562 whole entry, looked up): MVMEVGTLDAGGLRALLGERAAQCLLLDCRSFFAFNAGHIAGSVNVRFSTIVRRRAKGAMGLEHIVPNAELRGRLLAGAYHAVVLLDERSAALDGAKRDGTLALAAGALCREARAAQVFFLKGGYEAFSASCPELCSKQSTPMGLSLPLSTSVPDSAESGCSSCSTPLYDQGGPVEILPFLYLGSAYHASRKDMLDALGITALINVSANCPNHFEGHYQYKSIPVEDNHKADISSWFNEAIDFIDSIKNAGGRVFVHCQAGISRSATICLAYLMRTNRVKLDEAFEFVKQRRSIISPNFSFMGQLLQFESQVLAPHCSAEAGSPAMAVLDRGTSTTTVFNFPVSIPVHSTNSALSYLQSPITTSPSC
Jurkat tox 60K – cytotoxicity toward Jurkat T cells, primary screen, cytotoxicity control, cell-based, Jurkat E6.1, 60K MLSMR library. 56,000 compounds, 1.2% hits. Jurkat E6.1 viability, ATP luminescence, 48 h. AID 463, 2006. inhibition, % at 4 µM;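 active means inhibition above the mean inhibition of all tested compounds plus 3 SD, cut at about 28% in these data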
Cdc25B block – inhibitors of Cdc25B phosphatase catalytic domain, primary screen, biochemical, OMFP fluorescence | M-phase inducer phosphatase 2 (Homo sapiens), P30305 | recombinant Cdc25B, OMFP fluorescence Ex485/Em525 | inhibition, %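 (compounds tested at 10 µM final in the well)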 | 65,000 compounds, 0.1% hits | AID 368, 2006; in the data active means inhibition above about 50%
Numbers without * were called inactive; i = inactive; . = no result given.

SMILES	SK-BR-3 tox 24h	Htt clearance	DUSP1 inh	Jurkat tox 60K	Cdc25B block
Oc1c(CN2CCCCC2)cc(COCc2ccccc2)c2cccnc12	.	.	6	34*	-2
COc1ccc(OC)c(S(=O)(=O)Nc2cc(OC)c(Cl)cc2OC)c1	91	0	-2	-3	-3
CSC1=C(C#N)C(c2ccc(Cl)cc2)C2=C(CC(C)(C)CC2=O)N1 (stereo not drawn)	.	.	1	36*	1
CCOc1ccc(-c2cc(C(=O)O)c3ccccc3n2)c(OCC)c1	.	.	15	37*	-7
OC12CCCCC1C(c1ccc3c(c1)OCO3)N(Cc1ccc(F)cc1)CC2 (stereo not drawn)	70	57	-5	-4	5
O=C(NCc1cccs1)c1noc2c1CCCC2	80	.	2	68*	4
Cc1sc2nc(C(C)Nc3ccccc3N3CCOCC3)[nH]c(=O)c2c1C (stereo not drawn)	.	.	30	6	8
COC(=O)c1[nH]c2c(c1C)C(=O)CC(c1ccccc1)C2 (stereo not drawn)	84	-56	-18	98*	-4
CCCn1c(NC(=O)c2ccc(Cl)c(S(=O)(=O)N3CCCC3)c2)nc2ccccc21	.	48	22	7	-17
CC(=O)c1cc2c(cc1NS(=O)(=O)c1ccc(C)cc1)OCCO2	84	26	0	76*	-16
Cc1ccc(-n2c(SCC(=O)Nc3ccc4c(c3)OCCO4)nnc2-c2ccco2)cc1	.	72*	-4	-7	-8
C/C=C/COC(=O)c1[nH]c2c(c1C)C(=O)CC(c1ccco1)C2 (stereo not drawn)	.	-216	1	99*	9
Cc1conc1NC(c1cccs1)c1ccc2cccnc2c1O (stereo not drawn)	77	.	11	30*	46
CC1CC(C)CN(CC(=O)N2CCc3[nH]c4ccccc4c3C2)C1 (stereo not drawn)	43*	.	-10	5	-4
CCc1ccc(NC(=O)c2cnn3ccccc23)cc1	.	30	.	.	.
CCOC(=O)c1sc(NC(=O)CSc2n[nH]c(-c3ccccc3)n2)c(C#N)c1C	114	.	12	9	6
CCOc1ccc2ccccc2c1C(=O)N1CCN(c2ccccc2)CC1	74	-143	3	85*	-15
COc1ccc(Cl)cc1NC(=O)CCN1CCN(c2ccccc2C)CC1	.	34	6	.	-5
Cc1ccc(OCC(=O)NCc2ccccn2)cc1	.	.	-11	-6	-7
COC(=O)c1cc2ccsc2n1CC(=O)Nc1ccc(N(C)C)cc1	.	16	30	0	-10
COc1cc(C2=NOC(C(=O)NCc3ccco3)C2)cc(OC)c1OC (stereo not drawn)	.	.	-1	73*	-1
Cn1cc(/C=N/n2cnc3scc(-c4ccccc4)c3c2=O)c2ccccc21	.	.	14	41*	6
CCc1nnc(SCC(=O)N2CCCc3ccccc32)nc1CC	.	-45	7	-8	0
CC(C)CCn1cnc2c1c(=O)n(C)c(=O)n2C	87	73*	1	2	-5
O=C(Oc1ccc2ccccc2c1)c1ccco1	.	.	-8	0	3
SMILES	SK-BR-3 tox 24h	Htt clearance	DUSP1 inh	Jurkat tox 60K	Cdc25B block
Cc1c(CCC#N)c(N2CCCCC2)n2c(nc3ccccc32)c1C#N	76	.	-23	.	25
COc1ccccc1C(=O)N1CCN(c2cccc(C(F)(F)F)c2)CC1	.	52	6	82*	-17
CCOC(=O)c1[nH]c(C)c(C(=O)N2CCN(c3ccccc3)CC2)c1C	.	.	9	-6	-4
COc1cc(NC(=O)c2ncn[nH]2)cc(OC)c1OC	84	-1	16	4	0
O=C(O)c1ccc2c3c(ncnc13)-c1ccccc1C2=O	44*	.	-10	6	-1
COc1ccc(OC)c(C2CC(=O)c3c([nH]c(C(=O)OC(C)C)c3C)C2)c1 (stereo not drawn)	.	.	13	98*	-12
O=C(COC(=O)CCCN1C(=O)c2ccccc2C1=O)Nc1ncc(Cl)cc1Cl	.	72*	9	1	0
CC(=O)Nc1c2c(nn1-c1cccc(Cl)c1)CS(=O)C2 (stereo not drawn)	.	.	12	-1	4
CN1CCN(C(c2cccnc2)c2ccc3cccnc3c2O)CC1 (stereo not drawn)	.	-33	10	2	-8
O=C(CSc1n[nH]c(-c2ccccc2O)n1)N1CCCc2ccccc21	.	.	3	62*	-11
Cc1cc(C(=O)CSc2nnc(NCc3ccccc3)s2)c(C)n1C	.	.	18	34*	2
c1ccc(CCCNc2ncnc3nc[nH]c23)cc1	.	.	4	0	-10
Cc1cc2c(N=O)c(NO)ccc2[nH]1	60	24	-4	75*	-5
Cc1ccc(N(C(=O)C2CCC(=O)N2)C2(C(=O)NC3CCCCC3)CCCCC2)cc1 (stereo not drawn)	86	.	8	.	-13
O=C(c1n[nH]c(=O)c2ccccc12)N1CCN(C2c3ccccc3-c3ccccc32)CC1	.	.	52*	2	2
CCOCCCn1c(=N)c(C(=O)Nc2cc(C)on2)cc2c(=O)n3ccccc3nc21	.	44	6	3	-11
COC(=O)c1cc2ccsc2n1CC(=O)Nc1cc(Cl)ccc1OC	.	-107	10	86*	-14
Nc1cc(Cl)ccc1Oc1ccccc1	99	-22	-2	1	8
COc1ccc2ncn(-c3ccccc3)c2c1	101	75*	-6	2	16
c1ccc(C(Cc2nc(-c3ccncc3)no2)c2ccccc2)cc1	95	11	27	58*	-10
CCn1c(SCC(=O)c2c[nH]c3ccccc23)nnc1-c1cccs1	99	-148	-1	58*	-5
O=C(Nc1ccccc1C(F)(F)F)c1cc(-c2ccccc2O)on1	83	.	25	89*	-6
CCC(C)NC(=O)CCNS(=O)(=O)c1ccc(Br)cc1 (stereo not drawn)	.	.	-10	.	-6
CCOc1cc(S(=O)(=O)N2CCN(Cc3ccccc3)CC2)ccc1Br	93	-32	-4	-3	-16
CC1(C)NC(=O)N(CC(O)CN2C(=O)NC(C)(C)C2=O)C1=O	43*	-15	-23	11	-14
SMILES	SK-BR-3 tox 24h	Htt clearance	DUSP1 inh	Jurkat tox 60K	Cdc25B block
O=S(=O)(Nc1cccc2ncccc12)c1cccs1	.	.	-6	76*	1
Cc1c(C(=O)N2CCOCC2)[nH]c2c1C(=O)CC(c1ccccc1Cl)C2 (stereo not drawn)	89	35	18	82*	-5
Cc1nc(N2CCN(Cc3ccc4c(c3)OCO4)CC2)c2oc3ccccc3c2n1	74	.	12	.	-3
CCOC(=O)c1c(C(C)(C)C)oc2ccc(O)cc12	.	10	.	.	.
Cc1cc(NC(=O)CS(=O)(=O)c2cn(Cc3ccccc3Cl)c3ccccc23)no1	34*	.	6	.	.
Cc1nn2c(-c3cccc(NC(=O)c4ccco4)c3)nnc2c2ccccc12	74	-30	51*	-8	-11
O=C(Cn1nnc(-c2ccccc2-n2cnnn2)n1)N1CCCCC1	142	-31	-4	3	0
CCOc1ccc2nc(NC(=O)CSc3nc4c(c(=O)n(C)c(=O)n4C)n3C(C)C)sc2c1	83	.	37	0	2
COc1ccc(C(=O)N2CCN(c3cccc(Cl)c3)CC2)c(OC)c1	.	7	10	56*	0

Screens deposited in PubChem by several laboratories.
